# Source: the OligoGym collection
# Biological target: CDH19
# Test: pooled miR-30 sensor sort-seq; sequence = guide strand
# Conditions: shRNA
# Further: reference of the scale not given here.
row,Sequence,sensor-assay potency score (higher = more potent)
1,TTATCTATGATTGTAAAACTTG,-0.902
2,TTCATTGTCATTGATATCCGAA,0.271
3,TTGTTCCAGACAACGCTCCTGG,-0.175

# Biological target: CDH20
# Test: as above
# Conditions: shRNA
row,Sequence,sensor-assay potency score (higher = more potent)
1,TATCATTGACATCTGAGAGGGT,0.944
2,TATCTGAATGAAGCTTGCCGAC,-1.28
3,TTGGATAATCACTTCGTAGTAT,0.305
4,TAGTATTCTTTGGCTTCTCTGT,-0.859
5,TTCATCTCTGCATTGATGCCTT,-0.00989
6,TGTAGTAGAAATGCTGACCATT,-0.339
7,TTGATTGTGACAGGAACACTTC,-0.452
8,TGATGATGAACTCTGACTCGGG,-0.216
9,TTTCTTGCTTTCAAAACTCAGG,-0.799
10,TTGAGTTGTTGGTCACATCTGG,0.759
11,TTCTTTGGCTTCTCTGTCCATG,-0.339
12,TAGTATATTTCATCTCTGCATT,-0.967
